Rows were chosen to be rich in hits. Some 22% of all compounds tested hit in one or more screens of this group.
CYP2C9 act = human CYP2C9 activators, primary screen, biochemical, luminescence | 96,000 tested, 1.4% active | Cytochrome P450 2C9 (Homo sapiens), P11712 | AID 1024, 2008 | recombinant CYP2C9, luciferin-H conversion; hits give high values; factor 1 = untreated enzyme, 0 = blocked | activation factor at 5 µM;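 active = activation factor of 2 or more for CYP2C9 at a 5 µM dose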;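 also: 0 = sulfaphenazole-blocked wells and 1 = vehicle-only wells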
Target sequence (P11712 whole entry, looked up): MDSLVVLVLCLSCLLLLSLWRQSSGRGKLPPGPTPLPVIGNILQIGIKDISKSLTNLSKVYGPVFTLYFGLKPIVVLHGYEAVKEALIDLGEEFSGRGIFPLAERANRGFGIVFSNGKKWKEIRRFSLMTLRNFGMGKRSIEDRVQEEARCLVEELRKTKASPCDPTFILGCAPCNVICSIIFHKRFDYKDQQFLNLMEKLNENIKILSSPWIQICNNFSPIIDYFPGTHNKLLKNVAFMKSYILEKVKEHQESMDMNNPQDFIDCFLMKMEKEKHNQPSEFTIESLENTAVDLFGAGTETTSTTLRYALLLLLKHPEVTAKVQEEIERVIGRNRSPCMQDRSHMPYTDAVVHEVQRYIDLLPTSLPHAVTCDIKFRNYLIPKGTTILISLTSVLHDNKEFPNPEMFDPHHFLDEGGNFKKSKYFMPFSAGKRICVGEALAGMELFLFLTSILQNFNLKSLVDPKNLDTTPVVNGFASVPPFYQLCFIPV
CYP2C9 inhib = blockers of cytochrome P450 2C9 activity – biochemical, luminescence, ADME assay, primary screen; CYP2C9 Supersomes, luciferin-H conversion; inhibition, % at 5 µM; 96,000 tested, 20% active; P11712; AID 777, 2007;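 active = blocking of liver enzyme CYP2C9 beyond about 50% at 5 µM, limit read from the data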
Measles CPE = compounds protecting cells from measles virus cytopathic effect, primary screen, measles RdRp inhibitor project, single point, MLSMR library, absorbance; Measles virus-infected cells, CPE protection; protection (pct of control), % at 4 µM; 140,000 tested, 1.5% active; in the data active = protection mostly above about 24%, no sharp cut-off; inactive = mostly below about 26%
CYP2C19 inh = blockers of cytochrome P450 2C19 activity – biochemical, luminescence, ADME assay, primary screen | 96,000 tested, 21% active | CYP2C19 Supersomes, luciferin-H EGE luminescence, 30 min | P33261 | inhibition, % at 5 µM;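 active = CYP2C19 inhibition above a set limit at 5 µM in the primary screen, cut at about 50% in these data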;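 also: plate controls were negative control wells for no effect and 2.5 mM tranylcypromine positive control for full effect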
CYP2C19 act = human CYP2C19 activators, primary screen, biochemical, luminescence; recombinant CYP2C19, luciferin-H EGE luminescence; hits give high values; 0 = fully inhibited enzyme, 1 = untreated enzyme; activation factor at 5 µM; 96,000 tested, under 10 active; AID 1025, 2008;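 active = activation factor of at least 2 at 5 µM in the primary screen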;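 also: 0 = wells with 2.5 mM tranylcypromine and 1 = vehicle-only wells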
The depositor's hits bear a star; x = no result shown.

SMILES	CYP2C9 act	CYP2C9 inhib	Measles CPE	CYP2C19 inh	CYP2C19 act
COc1ccc(NC(=O)C2=C(C)Nc3ncnn3C2c2ccccc2C(F)(F)F)c(OC)c1 (configuration not stated)	0.5	45	7	38	0.6
O=C(OCC#CCSc1nnc(-c2cccc3ccccc23)o1)c1cccs1	2*	-96	7	27	0.7
c1csc(Cn2c(-c3cccs3)nc3ccccc32)c1	0.1	94*	12	87*	0.1
O=C(NCCCN=C1NS(=O)(=O)c2ccccc21)c1ccco1	x	x	4	x	x
Cc1ccc2c(c1)N(CCCC(=O)NCCC1=CCCCC1)C(=O)CO2	0.4	58*	5	59*	0.4
Cc1oc2cc3oc(=O)c4c(c3cc2c1C)CCC4	1	-4	8	63*	0.4
COc1ccc(-c2nnc(NC(=O)CSc3ccccc3)s2)cc1OC	x	x	7	x	x
CC(NC(=O)C(=O)NN=C1CCCCCCC1)c1ccccc1 (configuration not stated)	1.1	-7	9	-7	1.1
COc1ccc(C)cc1NC(=S)NNC(=O)c1ccccc1Cl	1	-3	18	61*	0.4
CCC(C)NC(=O)c1csc2c1CCCCC2 (configuration not stated)	1.6	-59	19	14	0.9
CCOC(=O)/C(=C\c1ccccc1)C(=O)c1cc(C(C)=O)c(Nc2ccccc2)s1	0	98*	1	92*	0.1
Cc1cc(OCCN2CCCCC2)nc2ccccc12	0.7	31	15	18	0.8
Cc1cccc(C(CC(=O)N2CCCC2)c2ccccc2)c1O (configuration not stated)	0.3	73*	4	84*	0.2
CN(CC(=O)Nc1ccc(N2CCOCC2)cc1)CC(=O)Nc1cccc(C#N)c1	x	x	4	x	x
C=CCn1c(Cc2cccs2)nnc1SCC(=O)Nc1cc(OC)cc(OC)c1	0.6	39	x	79*	0.2
CCC(=O)c1cccc2c1N=CC1=C(CC(C)(C)CC1=O)N2	0.5	55*	8	27	0.7
COC(=O)c1ccc(NC(=S)Nc2ccccc2)cc1	0.8	23	7	52*	0.5
CCOC(=O)C1C(=O)NC(SCC(N)=O)=C(C#N)C1c1ccccc1OCC (configuration not stated)	0.6	42	29	76*	0.2
Cc1ccc(NC(=O)c2cc([N+](=O)[O-])ccc2NCc2cccnc2)cc1	0.1	91*	2	83*	0.2
c1ccc2c(CCNc3ncnc4nc[nH]c34)c[nH]c2c1	1.4	-41	4	83*	0.2
N#Cc1c(NC(=O)c2ccncc2)sc2c1CCC2	0.5	53*	14	73*	0.3
COc1ccc(C(CNC(=O)c2cccc(Br)c2)N2CCCC2)cc1 (configuration not stated)	0.9	7	5	40	0.6
Cc1cccc(-n2cnc3cc(C(=O)N4CCc5ccccc54)ccc32)c1	x	x	21	x	x
Cc1cccc(OCCn2c(CCCO)nc3ccccc32)c1	0.3	68*	2	91*	0.1
O=C(Nc1ccc(F)cc1)N1CCC(c2nc3c(nnn3Cc3cccc(Cl)c3)c(=O)[nH]2)CC1	0.3	66*	6	35	0.6
Cc1cc2ccccc2n1CCNC(=O)COc1ccccc1	0.6	38	5	94*	0.1
CCOc1ccc2c(c1)c(C(C)=O)c(C)n2-c1ccccc1	0	99*	4	99*	0
Cc1ccc(C)c(OCC(=O)Nn2c(C)nc3ccccc3c2=O)c1	0.2	78*	1	5	0.9

Bioassay records: PubChem BioAssay, several laboratories
